Records with an inconclusive call do not appear. Calls of active or inactive are those of the source. The calls were made as follows: active = hit-call score of the fitted dose curve at least 0.9, where 1 is the maximum; inconclusive = response in the unintended direction; inactive = score below 0.9.

rat Neurokinin-1 Receptor (NK1), Tacr1 (gene 24807), sequence (P14600 whole entry, looked up): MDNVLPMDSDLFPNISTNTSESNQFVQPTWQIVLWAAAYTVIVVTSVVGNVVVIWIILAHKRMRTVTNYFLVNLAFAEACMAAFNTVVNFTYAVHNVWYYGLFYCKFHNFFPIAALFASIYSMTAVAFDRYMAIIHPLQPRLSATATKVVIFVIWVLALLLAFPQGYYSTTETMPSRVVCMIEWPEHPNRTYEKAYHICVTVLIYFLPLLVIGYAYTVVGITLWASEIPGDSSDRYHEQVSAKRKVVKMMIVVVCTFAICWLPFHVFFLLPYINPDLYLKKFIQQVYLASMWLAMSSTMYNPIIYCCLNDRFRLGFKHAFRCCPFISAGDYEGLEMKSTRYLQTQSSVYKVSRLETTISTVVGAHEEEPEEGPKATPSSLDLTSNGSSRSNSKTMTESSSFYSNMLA
Adra2b (gene 24174), sequence (P19328 whole entry, looked up): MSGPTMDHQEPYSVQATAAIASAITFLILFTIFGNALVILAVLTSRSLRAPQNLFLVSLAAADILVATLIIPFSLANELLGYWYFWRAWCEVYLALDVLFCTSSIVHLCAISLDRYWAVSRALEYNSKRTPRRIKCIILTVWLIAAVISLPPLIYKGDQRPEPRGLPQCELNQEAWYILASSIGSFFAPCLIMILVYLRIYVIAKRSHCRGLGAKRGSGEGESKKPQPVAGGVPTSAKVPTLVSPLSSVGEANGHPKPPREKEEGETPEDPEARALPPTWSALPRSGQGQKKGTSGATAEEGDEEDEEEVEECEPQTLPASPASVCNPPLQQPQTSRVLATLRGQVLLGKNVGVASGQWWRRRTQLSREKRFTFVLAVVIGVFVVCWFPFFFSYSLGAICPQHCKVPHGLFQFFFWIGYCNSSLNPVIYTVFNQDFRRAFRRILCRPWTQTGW

One experiment has as its target Adra2b (gene 24174) (UniProt P19328). Put plainly: NVS_GPCR_rmAdra2B: NovaScreen (NVS) G Protein-Coupled Receptor Assay for hybird cells Adrenergic, Alpha 2B Receptor (Adra2B) (AID 2283306). Put shortly: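 Radioligand filter-binding assay on membrane proteins from neuroglioma/blastoma hybrid cells (rodent), 1 h after dosing; scintillation counting, loss of signal vs DMSO. Primary screen in duplicate at 25 uM, actives then run in concentration series.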
For `COc1ccc(OC(F)(F)F)cc1CN[C@H]1CCCN[C@H]1c1ccccc1`, the AC50 is 9.2 µM (active).

Consider `CCc1nc(N)nc(N)c1-c1ccc(Cl)cc1`, for which the AC50 is 5.45 µM (active).

With `Cc1cc(SC2=C(O)C[C@@](CCc3ccc(N)cc3)(C(C)C)OC2=O)c(C(C)(C)C)cc1CO`, the compound was classed as inactive.

Consider `CSc1ccc(Oc2ccc(S(N)(=O)=O)cc2CN(C)C)cc1C`, for which the AC50 is 1.74 µM (active).

With `NC(=Nc1ccccc1)Nc1ccccc1`, the AC50 was 11.7 µM (active).

Take `CCN(CC)CCOc1ccc(C(=C(Cl)c2ccccc2)c2ccccc2)cc1`: the AC50 is 16 µM (active).

For `Cc1ccc(-c2cc(C(F)(F)F)nn2-c2ccc(S(N)(=O)=O)cc2)cc1`, the outcome was inactive.

A further experiment deals with rat Neurokinin-1 Receptor (NK1), Tacr1 (gene 24807) (UniProt P14600). The experiment in a line: NVS_GPCR_rNK1: NovaScreen (NVS) G Protein-Coupled Receptor Assay for rat Neurokinin-1 Receptor (NK1) (AID 2283309). In a few lines:
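Rat submaxillary gland membranes; radioligand displacement read by filter-based scintillation counting after 1 h. Primary screen in duplicate at 25 uM; actives retested in concentration series; loss of binding fitted versus DMSO.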
For the compound `CCCCc1nc2cccnc2n1Cc1ccc(-c2ccccc2-c2nnn[nH]2)cc1`, the call was inactive.

On to `NC=O`, for which the result was inactive.

Take `CN(C)C(=O)NC1(c2ccccc2)CCN(CCC[C@]2(c3ccc(Cl)c(Cl)c3)CCCN(C(=O)c3ccccc3)C2)CC1`: the AC50 was 10.5 µM (active).

Turning to `CSc1ccc(Oc2ccc(S(N)(=O)=O)cc2CN(C)C)cc1C`, the AC50 is 25 µM (active).

With `CN(C)CCCN1c2ccccc2Sc2ccc(Cl)cc21`, the AC50 was 25 µM (active).

Take `CN(C)C(=O)NC1(c2ccccc2)CCN(CC[C@@]2(c3ccc(F)c(F)c3)CN(C(=O)c3ccccc3)CCO2)CC1`: the compound was called inactive.

Turning to `CCN(CC)CCOc1ccc(C(=C(Cl)c2ccccc2)c2ccccc2)cc1`, the AC50 is 21 µM (active).

The target of the next experiment is rat Neurokinin-3 Receptor (NK3), Tacr3 (gene 24808) (UniProt P16177). The experiment in a line: NVS_GPCR_rNK3: NovaScreen (NVS) G Protein-Coupled Receptor Assay for rat Neurokinin-3 Receptor (NK3) (AID 2283310). Put shortly: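 Rat cortical membranes; radioligand binding with filtration and scintillation counting, 2 h after dosing. Primary screen in duplicate at 25 uM, then concentration-response up to 50 uM; loss of binding signal relative to DMSO.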
rat Neurokinin-3 Receptor (NK3), Tacr3 (gene 24808), sequence (P16177 whole entry, looked up): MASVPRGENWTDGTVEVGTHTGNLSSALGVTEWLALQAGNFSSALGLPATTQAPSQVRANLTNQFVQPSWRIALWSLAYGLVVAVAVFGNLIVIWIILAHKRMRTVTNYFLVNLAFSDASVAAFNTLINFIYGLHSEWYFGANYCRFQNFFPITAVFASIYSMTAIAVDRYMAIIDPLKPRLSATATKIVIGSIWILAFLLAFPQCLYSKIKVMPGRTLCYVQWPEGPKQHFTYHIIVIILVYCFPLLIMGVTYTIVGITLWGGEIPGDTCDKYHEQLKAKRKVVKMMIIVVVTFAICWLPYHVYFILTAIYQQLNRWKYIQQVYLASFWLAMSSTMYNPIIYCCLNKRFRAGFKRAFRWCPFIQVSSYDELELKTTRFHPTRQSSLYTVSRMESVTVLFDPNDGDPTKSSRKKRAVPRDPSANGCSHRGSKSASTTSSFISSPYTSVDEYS
On to `COC(=O)[C@H]1[C@H]2C[C@@H]3c4[nH]c5cc(OC)ccc5c4CCN3C[C@H]2C[C@@H](OC(=O)c2cc(OC)c(OC)c(OC)c2)[C@@H]1OC`, for which the AC50 is 10.6 µM (active).

With `COc1ccc(OC(F)(F)F)cc1CN[C@H]1CCCN[C@H]1c1ccccc1`, the AC50 is 12.5 µM (active).

Turning to `CCCCc1nc2cccnc2n1Cc1ccc(-c2ccccc2-c2nnn[nH]2)cc1`, the AC50 was 5.16 µM (active).

Take `CCC(C)N(C)C(=O)c1cc2ccccc2c(-c2ccccc2Cl)n1` (stereo unspecified): the AC50 is 6.96 µM (active).

For `CN(C)C(=O)NC1(c2ccccc2)CCN(CCC[C@]2(c3ccc(Cl)c(Cl)c3)CCCN(C(=O)c3ccccc3)C2)CC1`, the concentration at half-maximal activity (AC50) was 0.0731 µM (active).

For the compound `CN(C)C(=O)NC1(c2ccccc2)CCN(CC[C@@]2(c3ccc(F)c(F)c3)CN(C(=O)c3ccccc3)CCO2)CC1`, the result was inactive.

With `CCCCCCCCCC[N+](C)(C)[O-]`, the outcome was inactive.

Source of the values: PubChem BioAssay (EPA / NIEHS).
